This passage reports growth results from PubChem BioAssay (NCI).

About 83,000 compounds went through this panel and 20% of them were active in at least one assay; those are over-represented in the sample as a whole.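 Growth was measured after 48 h exposure to one concentration of compound in 96-well plates. Values under 10 count as active.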 Values without a mark were called inactive. The source made the active and inactive calls.

In this experiment the test system is DU-145 prostate. Put plainly: NCI-60 one-dose screen, 48 h (100 = growth as untreated, 0 = no growth, -100 = all killed). The settings on record: 10 µM unless noted.
Turning to `COc1cc2c(=O)n(C3CCCCCCC3)c3c4cc[nH]c4ncc3c2cc1OC`, the growth is 62.5%.

`C1CCC([PH+](C2CCCCC2)C2CCCCC2[PH+](C2CCCCC2)C2CCCCC2)CC1.[Au].[CH-]1CCCCC1CC1CCCC[N-]1` (configuration not stated): the growth was -51.1% (active).

Take `CCCCN1CCCC[C@@H]1C(=O)N[C@H](C(=O)N(C)[C@H](C[C@@H](OC(C)=O)c1nc(C(=O)NC2CCC(C(=O)OC)CC2)cs1)C(C)C)C(C)C` (some centres not stated): the growth was 9.02% (active).

With `CS(=O)(=O)CCN1CC2CCCC(C2)C1`, the growth was 102%.

As for `COC(=O)[C@@H](C)C[C@H](Cc1ccccc1)NC(=O)c1nc([C@@H](C[C@H](C(C)C)N(C)C(=O)[C@@H](NC(=O)[C@H]2CCCCN2C)C(C)C)OC(C)=O)sc1C(C)C`, the growth is -0.426% (active).

As to `C=CC[Se]C(=O)c1ccccc1OC(C)=O`, the growth was 1.76% (active).

Take `CC(C)[C@@H]1NC(=O)[C@]2(C)CSC(=N2)c2csc(n2)CNC(=O)C[C@@H](/C=C/CCS)OC1=O`: the growth was 8.24% (active).

For the molecule `Clc1cccc(Cl)c1Cl`, the growth was 101%.

Take `O=C(CC1(O)C(=O)Nc2ccc(Cl)cc21)c1ccc(C(=O)NCC2CCC3(CC2)OOC2(CCCCC2)OO3)cc1` (configuration not stated): the growth is -60.1% (active).

For the molecule `COc1ccc(C(O)(C(=O)O)c2ccc(OC)cc2)cc1`, the growth is 104%.

In the case of `CCn1c2ccccc2c2cc(C(=O)c3ccc(C)c4ccccc34)ccc21`, the growth is 17.9%.

As to `COC(=O)[C@]12CCC(C)(C)C[C@H]1[C@H]1C(=O)C[C@@H]3[C@@]4(C)C[C@@]5(CC(C)(C)[C@@H]4CC[C@@]3(C)[C@]1(C)CC2)OO[C@@](C)(C(F)(F)F)O5`, the growth was 107%.

On to `CC[C@]12C=CCN3CC[C@@]4(c5ccc(OC)cc5N(C)[C@H]4[C@@](O)(C(=O)OC)[C@@H]1OC(=O)CCCC[P+](c1ccccc1)(c1ccccc1)c1ccccc1)[C@@H]32`, for which the growth is 14.7%.

With `CCCCCCCCOC(=O)CCN1CC1`, the growth is 98.5%.

As for `CC1[C@H](C)OC(=O)CC(O)CC(O)CC(O)CCC(O)C(O)C[C@]2(O)CC(O)C(C(=O)O)C(CC(OC3O[C@H](C)[C@@H](O)[C@H](N)[C@@H]3O)/C=C/C=C/C=C/C=C/CC/C=C/C=C/[C@H](C)[C@H]1O)O2` (some centres not stated), the growth is 96.7%.

On to `c1cc2c(c3c1CCNC3)OCO2`, for which the growth was 120%.

For the molecule `Cc1ccc(N2COOC3(OOC2)C2CC4CC(C2)CC3C4)cc1`, the growth was 109%.

Turning to `O=C(CC1(O)C(=O)N(Cc2ccccc2)c2ccc(Br)cc21)c1ccc(C(=O)NCC2CCC3(CC2)OOC2(CCCCC2)OO3)cc1` (configuration not stated), the growth is -98.8% (active).

Turning to `C[C@@H]1C[C@@]2(C)[C@@H](CC[C@@H]3[C@@H]2CC[C@]2(C)C(=O)CC[C@@H]32)CC1=O`, the growth was 108%.

In the case of `CCN(CC)c1ccc2c(c1)OC(N)=C(C#N)C2c1cc(OC)c2c(c1)OCO2` (configuration not stated), the growth is -3.69% (active).

As to `O=P(Oc1ccc(Cl)cc1)(N1CC1)N1CC1`, the growth was 54.4%.

Take `O=[N+]([O-])c1cc(I)cc([N+](=O)[O-])c1`: the growth was 105%.

As to `CC(=O)O[C@H](C[C@H](C(C)C)N(C)C(=O)[C@@H](NC(=O)[C@H]1CCCCN1C)C(C)(C)C)c1nc(C(=O)N[C@@H](Cc2ccccc2)C[C@H](C)C(=O)O)cs1`, the growth is 0.642% (active).

Regarding `CC[C@H](C)[C@H](NC(=O)[C@H]1CCCCN1C)C(=O)N(C)[C@H](C[C@@H](O)c1nc(C(=O)N[C@@H](Cc2ccccc2)C[C@H](C)C(=O)O)cs1)C(C)C`, the growth was 112%.

Consider `CN1CCC(O)(c2ccc(F)cc2)C(C(=O)c2ccc(F)cc2)C1` (configuration not stated), for which the growth was 107%.

Consider `O=C1NC(=O)C(=Cc2cccn2CCCCCn2c3ccccc3c(=O)c3ccccc32)C(=O)N1`, for which the growth is 113%.

As for `COC(=O)[C@@H](C[C@H](Cc1ccccc1)NC(=O)c1csc([C@@H](C[C@H](C(C)C)N(C)C(=O)[C@@H](NC(=O)[C@H]2CCCCN2C)C(C)C)OC(C)=O)n1)NC(=O)OCc1ccccc1`, the growth is -3.78% [9.5 µM] (active).

Take `CN(C)CCCOc1ccc2c(c1)c(C(=O)C(=O)NCCO)cn2Cc1ccccc1`: the growth is 106%.

On to `COc1cc(C=Nc2cc(Cl)cc(Cl)c2)ccc1N(CCCl)CCCl`, for which the growth is 98.2%.

`CCOC(=O)N[C@H]1CCc2c(Br)c(OC)c(OC)c(OC)c2-c2ccc(SC)c(=O)cc21`: the growth is -19.5% (active).

For `C/C(CC(C)(C)N1CC1)=N\NC(=O)Nc1cccc2ccccc12`, the growth is 68.2%.

Take `C[C@]12CCc3sc(-c4ccccc4O)nc3C1=CC[C@@H]1[C@@H]2CC[C@]2(C)C(=O)CC[C@@H]12`: the growth is 107%.

With `CC[C@H](C)[C@H](NC(=O)[C@H]1CCCCN1C)C(=O)N(C)[C@H](CC(=O)c1nc(C(=O)N[C@@H](Cc2ccccc2)C[C@H](C)C(=O)O)cs1)C(C)C`, the growth is 106%.

For `COc1cccc(/C=C/[N+](=O)[O-])c1`, the growth is -2.85% (active).

Consider `O=C1CC2(CC3(Cl)C(Cl)=C(Cl)C2(Cl)C3(Cl)Cl)C(=O)O1` (configuration not stated), for which the growth is 101%.

Take `CC12CCC3C(CCC4=CC(=O)CCC43CF)C1CCC2=O` (configuration not stated): the growth was 116%.

In the case of `Nc1ccc(-c2nc3cc(F)ccc3[se]2)cc1F`, the growth is 96.8%.
